HCMV inh = qHTS Assay for inhibitors of the human cytomegalovirus (HCMV). AID 1259415, 2018. HFF cells, HCMV-luciferase reporter, 72 h; active compounds read low. activity change, negative = inhibition, % at 57.5 µM. hit rate 4.5% among 410,000; in the data active = activity change below about -60%; inconclusive = no clear call, values can overlap the other calls; inactive = above about -39%
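After 16 h attachment at 37C, HFF cells received test compound and HCMV-luciferase (1 PFU/cell); reporter luminescence read 72 h later, data normalized against buffer-only and known inhibitor Salinomycin.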
AmpC inh no detg = qHTS Inhibitors of AmpC Beta-Lactamase (assay without detergent) | AmpC nitrocefin hydrolysis, absorbance 480 nm, 0.0001% Triton | Potency, µM (titrated, usually from 57.1 µM), actives largely listed as inhibitors | hit rate 0.52% among 330,000; note: nearly all actives have a fitted effect of over 20% in size
Target sequence (P00811 whole entry, looked up): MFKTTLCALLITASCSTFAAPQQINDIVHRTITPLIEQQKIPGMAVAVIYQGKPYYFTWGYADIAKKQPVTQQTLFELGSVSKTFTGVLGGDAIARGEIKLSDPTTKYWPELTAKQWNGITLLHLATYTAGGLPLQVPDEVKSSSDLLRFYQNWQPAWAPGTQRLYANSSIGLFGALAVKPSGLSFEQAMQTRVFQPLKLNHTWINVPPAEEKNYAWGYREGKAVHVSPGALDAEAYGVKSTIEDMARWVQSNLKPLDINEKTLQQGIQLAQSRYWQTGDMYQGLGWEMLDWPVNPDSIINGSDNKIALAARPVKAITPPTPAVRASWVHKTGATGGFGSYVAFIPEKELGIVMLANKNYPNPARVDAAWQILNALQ
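AmpC (5.3 nM in the dispensed reagent) in 20 mM phosphate pH 7.0 with 0.01% (detergent screen) or 0.0001% Triton X-100 was preincubated with compounds for 15 min at room temperature. Nitrocefin was then added from an 800 uM solution, and hydrolysis was followed at 480 nm.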
HCV inh = qHTS Assay for Inhibitors of Hepatitis C Virus (HCV) | hit rate 3.4% among 340,000 | Huh7.5.1 HCVcc-Cre infection, luciferase reporter, 44 h | Potency, µM (titrated, usually from 41.8 µM), hits mostly inhibitors
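Seed cells (1,000/well) for 4 h; treat with compound and infect with HCVcc-Cre, moi about 0.5. Incubate 44 h, then detect luciferase activity.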
AmpC detergent = qHTS Inhibitors of AmpC Beta-Lactamase (assay with detergent); Potency, µM (top dose mostly 114 µM), usual class: inhibitors; AID 485294, 2010; hit rate 0.041% among 370,000; P00811; AmpC hydrolysis of nitrocefin, absorbance 480 nm, 0.01% Triton; note: nearly all actives have a fitted effect of over 25% in size
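AmpC (5.3 nM in the dispensed reagent) in 20 mM phosphate pH 7.0 with 0.01% (detergent screen) or 0.0001% Triton X-100 was preincubated with compounds for 15 min at room temperature. Nitrocefin was then added from an 800 uM solution, and hydrolysis was followed at 480 nm.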
FMDV inh = High Throughput Screening for Foot and Mouth Disease Virus Antivirals | FMDV antiviral cell-based qHTS | Potency, µM (series often up to 57.9 µM), most hits filed as inhibitors | hit rate 1.2% among 410,000; calls by dose curve; tested in HEK293T cells; note: read-out not given here; nearly all actives have a fitted effect of over 45% in size
Numbers stand for hits; - = inactive; ? = inconclusive; . = no result shown. Only some compounds are listed: those with a hit (about 7.3% of all), similar ones and a draw of the others. Unless noted, calls come from the whole dose curve; as a rule, active = well fitted curve in the direction sought with a large enough effect; inconclusive = small, poorly fitted or top-dose-only effect, or another doubt; inactive = no such curve, though single readings can be large; an effect the other way counts as inactive or inconclusive.

SMILES	HCMV inh	AmpC inh no detg	HCV inh	AmpC detergent	FMDV inh
CC(=O)Nc1cccc(NC(=O)CSc2ncc(C(=O)Nc3ccccc3)c(=O)n2C)c1	-	-	11µM	?	?
Cc1ccc(S(=O)(=O)N(C)c2cc(S(=O)(=O)N3CCOCC3)c(C)cc2C)cc1	-	-	-	-	-
CC(=O)N1CCc2c(sc(NC(=O)c3ccc4c(c3)OCCO4)c2C#N)C1	-	-	2.8µM	-	-
Cc1cc(C)c(S(=O)(=O)N2CCN(C(=O)CN3C(=O)NC4(CCCC4)C3=O)CC2)c(C)c1	-68	-	-	-	-
Cc1ccccc1-c1cc(C(=O)Nc2sc(C)c(C)c2C(N)=O)c2ccccc2n1	-	-	4.47µM	-	?
CCC(CC)c1nnc(NC(=O)c2cc([N+](=O)[O-])ccc2N2CCCCC2)s1	-	-	7.1µM	-	-
Cc1ccc(S(=O)(=O)N2[C@@H](c3ccc(C(C)(C)C)cc3)C(C(=O)O)=CC[C@H]2c2ccc3c(c2)OCO3)cc1	-	-	-	.	-
CC(=O)Nc1cccc(NC(=O)CSc2ncc(C(=O)Nc3ccc(F)cc3)c(=O)n2C)c1	-	-	-	-	?
O=C(/C=C/c1ccco1)NCCc1ccc(F)cc1	-78	-	-	-	-
COCC(=O)Nc1cc(C(=O)N2CCN(c3ccccc3)C(=O)C2)cc2nc(-c3ccccc3)n(C)c12	.	.	.	.	-
O=C(CCS(=O)(=O)Cc1ccccc1F)NCCc1ccc(Cl)cc1	-	-	-	-	-
COc1cc2c(c(OC)c1OC)-c1ccc(OC)c(=O)cc1[C@@H](NC(C)=O)CC2	-89	-	-	?	-
CC(=O)n1cc(Nc2ccc([N+](=O)[O-])cc2)c2ccccc21	-	-	-	-	-
CC(=O)Nc1cccc(NC(=O)c2ccc3[nH]c(C)c(C)c3c2)c1	-	-	-	?	-
CCOC(=O)c1sc2ncn(CC(=O)Nc3ccc(N(C)C)cc3)c(=O)c2c1C	-	.	.	-	-
O=C(c1ccc2c(Cl)c3c(nc2c1)CCCC3)N1CCC(N2CCCCC2)CC1	-60	-	?	?	-
COc1ccc(C)cc1NC(=O)CCC(=O)Nc1ccc2nc(N3CCN(C)CC3)cc(C)c2c1	.	-	10µM	-	-
Cc1ncc2c(c1CNC(=O)CN1CCCC1)CCN(C(=O)c1ccc(F)cc1F)C2	.	.	.	.	-
NS(=O)(=O)c1cccc(NC(=O)COC(=O)C2CCCCC2)c1	?	-	-	-	-
O=C(COC(=O)Cc1ccc(Cl)cc1)NCc1ccco1	-	-	-	.	-
Cc1nc(N2CCCCC2)c2c(C)c(C(=O)Nc3cccc(C(F)(F)F)c3)sc2n1	-60.1	-	25.1µM	-	?
COc1ccccc1/C=C1\SC(=S)N(CCC(=O)NCCCn2ccnc2)C1=O	?	-	?	-	-
COc1ccc(-n2cc(-c3ccccc3)[nH]c2=S)c(OC)c1	-65	-	?	-	?
COc1ccc(S(=O)(=O)N(C)CC(=O)Nc2ccc3c(c2)OCO3)cc1	-	-	?	-	.
CC(C)CNC(=O)CSc1nc(-c2cccs2)cc(C(F)(F)F)n1	-68.4	-	-	-	?
SMILES	HCMV inh	AmpC inh no detg	HCV inh	AmpC detergent	FMDV inh
Cc1ccc(NC(=O)c2ccc(Cl)cc2Cl)c(C(=O)c2ccccc2)c1	-	.	.	-	-
COc1ccccc1-c1ncn(Cc2cccc(-c3ccccc3)c2)c1CC(C)C	?	.	.	.	28.2µM
CCN(C(=O)COC(=O)c1cccc(S(=O)(=O)N2CCOCC2)c1)C1CCS(=O)(=O)C1 (centres undefined)	-	-	-	-	-
Cc1cc(C)n(/N=C/c2cccs2)c(=O)c1C#N	-76.2	-	-	?	-
N[C@@H]1CC[C@@]23CCCN2C(=O)CCC[C@H]3[C@H]1Cc1ccccc1	-	.	.	.	.
C(=N\Nc1ncnc2sc3c(c12)CCC3)/c1cccs1	-102	-	.	-	.
O=C(CSc1nc(C(F)(F)F)cc(=O)[nH]1)NCc1ccc2c(c1)OCO2	-	-	-	-	-
CC1CCc2nc(NC(=O)C3COc4ccccc4O3)sc2C1 (centres undefined)	-76.5	-	?	?	15.8µM
C(=NN1CCCCCC1)c1ccc2ccccc2n1	-91.6	.	-	.	100µM
O=c1cnc2cnc(Oc3ccccc3)nc2n1C[C@H]1CCCO1	.	.	.	.	-
CC(=O)Nc1ccc2c(c1)CCc1ccccc1-2	-	-	-	-	-
CCn1ccnc1CNC(=O)C1CCC(=O)N(Cc2ccccc2F)C1 (centres undefined)	-	-	-	-	-

Screening data (PubChem)
